Measurements from PubChem BioAssay.
The source made the active and inactive calls. Unless noted, how the calls were made is not given here.

Assays:
[1] = resazurin metabolic signal in HepG2 cells – cell-based, resazurin fluorescence, 24 h, PK04 Diversity Set, profiling panel (AID 1172); conditions: HepG2 viability, higher = more signal
[2] = budding yeast growth changes without added modifier – OD600, strain BY4716, 24 h, basal condition, primary screen (AID 1173); conditions: S. cerevisiae BY4716 growth, OD600, 24 h; higher = more signal, called active from +8 up or from −8 down
[3] = viability profiling in MM1S myeloma cells – cell-based, resazurin fluorescence, basal, 24 h, PK04 Diversity Set, profiling panel (AID 1174); conditions: higher = more signal, called active from +8 up or from −8 down;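 further: MM1S multiple myeloma cell line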
[4] = target: Dihydroorotate dehydrogenase (quinone), mitochondrial (Plasmodium falciparum (isolate 3D7)) (UniProt Q08210); test: inhibition of P. falciparum DHODH – biochemical, C-terminal His tag, absorbance 600 nm, primary screen (AID 1175); conditions: PfDHODH enzyme, DCIP absorbance 600 nm; higher = more signal, called active from +8 up or from −8 down;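 further: recombinant parasite enzyme with a five histidine tag at its C terminus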
[5] = inhibition of PAO1 biofilm formation – strain PAO1, LB-PBS medium, absorbance 600 nm, primary screen (AID 1176); conditions: P. aeruginosa PAO1 growth/biofilm, A600, 12 h; higher = more signal
[6] = growth modulation of vineyard yeast isolate – strain RM11-1a, OD600, basal, 24 h, primary screen (AID 1177);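 further: cultures grown under basal conditions with no added stressor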; conditions: S. cerevisiae RM11-1a growth, OD600, 24 h; higher = more signal, called active from +8 up or from −8 down
[7] = growth of efflux-deficient E. coli DRC39 – strain DRC39, OD650, 24 h, E. coli filamentation inducers, primary screen (AID 1178);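 further: growth measured as culture turbidity by optical density at 650 nm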; conditions: E. coli DRC39 acrAB, higher = more signal, called active from +8 up or from −8 down
[8] = growth of efflux-deficient E. coli DRC39 – strain DRC39, OD650, 48 h, E. coli filamentation inducers, primary screen (AID 1179);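 further: screen aims at cell division blockers that make cells filament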; conditions: E. coli DRC39 delta-acrAB growth, higher = more signal, called active from +8 up or from −8 down
[9] = viability profiling in RPMI8226 myeloma cells – cell-based, resazurin fluorescence, basal, 24 h, PK04 Diversity Set, profiling panel (AID 1180); conditions: higher = more signal;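 further: RPMI8826 multiple myeloma cell line at 5000 cells per well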
[10] = target: E3 ubiquitin-protein ligase XIAP (Homo sapiens) (UniProt P98170); test: small molecules binding XIAP protein – biophysical, small-molecule microarray, fluorescence 635 nm, primary screen (AID 1181); conditions: higher = more signal;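 further: score merges 667 nm emission and signal to noise over triplicate slides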
[11] = test system: XIP peptide (Xip251-270) binding; test: XIP fragment 251-270 binding compounds – biochemical, small-molecule microarray, fluorescence 635/667 nm, 0.1 µg/mL protein, primary screen (AID 1182); conditions: fluorescent protein binding, 635 nm, higher = more signal, called active from +8 up or from −8 down
XIP peptide (Xip251-270) = test: compounds binding XIP fragment 251-270 – biochemical, small-molecule microarray, fluorescence 635/667 nm, 0.5 µg/mL protein, primary screen (AID 1183); conditions: fluorescence 635 nm, higher = more signal
[12] = blood-stage malaria parasite viability loss – strain 3D7, DAPI fluorescence, 100 nL, primary screen (AID 1184);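 further: parasites grown inside human red blood cells in medium with human serum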; conditions: P. falciparum 3D7 growth, 3 d, higher = more signal
[13] = target: Homeobox protein Hox-A13 (Mus musculus) (UniProt Q62424); test: disruptors of Hoxa13 oligonucleotide interaction – biochemical, fluorescence polarization, labeled oligonucleotide, primary screen (AID 1185); conditions: Hoxa13:DNA binding, 15 min, higher = more signal, called active from +8 up or from −8 down
[14] = blockers of DNA damage checkpoint Chk1 activation – imaging, HeLa, hydroxyurea, phospho-Chk1 antibody, percent positive cells, primary screen (AID 1186); conditions: hydroxyurea-induced phospho-Chk1 immunofluorescence imaging, higher = more signal
[15] = blockers of DNA damage checkpoint Chk1 activation – imaging, HeLa, hydroxyurea, phospho-Chk1 nuclear intensity, primary screen (AID 1187); conditions: hydroxyurea-induced phospho-Chk1 immunofluorescence imaging, higher = more signal

Chain of E3 ubiquitin-protein ligase XIAP (Homo sapiens) (P98170 whole entry, looked up, the tested form may be a part): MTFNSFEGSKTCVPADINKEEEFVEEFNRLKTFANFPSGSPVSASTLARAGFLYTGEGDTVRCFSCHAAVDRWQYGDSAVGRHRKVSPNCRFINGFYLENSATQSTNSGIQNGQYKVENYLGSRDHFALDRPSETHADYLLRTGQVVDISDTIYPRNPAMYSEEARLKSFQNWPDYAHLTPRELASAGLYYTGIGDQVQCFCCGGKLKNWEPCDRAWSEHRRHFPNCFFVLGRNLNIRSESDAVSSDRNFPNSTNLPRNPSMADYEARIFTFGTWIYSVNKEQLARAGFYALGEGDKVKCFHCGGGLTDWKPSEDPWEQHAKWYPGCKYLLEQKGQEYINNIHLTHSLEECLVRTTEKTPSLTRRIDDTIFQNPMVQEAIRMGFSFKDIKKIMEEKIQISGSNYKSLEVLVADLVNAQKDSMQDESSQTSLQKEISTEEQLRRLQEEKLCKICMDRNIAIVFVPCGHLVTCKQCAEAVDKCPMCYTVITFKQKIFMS
Chain of Homeobox protein Hox-A13 (Mus musculus) (Q62424 whole entry, looked up): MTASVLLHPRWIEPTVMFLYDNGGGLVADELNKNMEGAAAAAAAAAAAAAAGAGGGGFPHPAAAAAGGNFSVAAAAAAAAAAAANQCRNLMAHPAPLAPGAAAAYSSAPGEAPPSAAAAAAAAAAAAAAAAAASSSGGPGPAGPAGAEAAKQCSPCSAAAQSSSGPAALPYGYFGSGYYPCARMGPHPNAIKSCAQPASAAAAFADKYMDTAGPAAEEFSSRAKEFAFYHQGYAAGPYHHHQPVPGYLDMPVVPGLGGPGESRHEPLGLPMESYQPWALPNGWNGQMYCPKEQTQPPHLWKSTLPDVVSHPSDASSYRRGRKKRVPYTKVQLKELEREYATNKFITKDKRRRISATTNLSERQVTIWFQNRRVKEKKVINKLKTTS
Chain of Dihydroorotate dehydrogenase (quinone), mitochondrial (Plasmodium falciparum (isolate 3D7)) (Q08210 whole entry, looked up): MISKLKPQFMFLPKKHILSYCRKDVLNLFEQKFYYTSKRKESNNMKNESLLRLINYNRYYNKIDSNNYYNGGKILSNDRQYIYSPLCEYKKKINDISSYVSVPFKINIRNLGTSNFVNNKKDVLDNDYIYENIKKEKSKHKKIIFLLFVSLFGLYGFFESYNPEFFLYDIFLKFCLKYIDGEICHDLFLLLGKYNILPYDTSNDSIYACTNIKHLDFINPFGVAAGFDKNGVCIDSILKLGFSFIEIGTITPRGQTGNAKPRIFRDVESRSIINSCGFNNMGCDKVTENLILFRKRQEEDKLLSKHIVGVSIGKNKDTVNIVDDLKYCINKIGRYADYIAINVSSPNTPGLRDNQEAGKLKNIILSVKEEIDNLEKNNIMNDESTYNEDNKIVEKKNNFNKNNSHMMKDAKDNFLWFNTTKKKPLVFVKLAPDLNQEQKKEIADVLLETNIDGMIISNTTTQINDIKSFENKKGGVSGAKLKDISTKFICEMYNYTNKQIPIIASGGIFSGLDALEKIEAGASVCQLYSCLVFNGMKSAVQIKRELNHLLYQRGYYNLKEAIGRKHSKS

| SMILES | z-score [1] | z-score [2] | z-score [3] | composite z-score [4] | z-score [5] | z-score [6] | z-score [7] | z-score [8] | z-score [9] | composite z-score [10] | composite z-score [11] | composite z-score (XIP peptide (Xip251-270)) | z-score [12] | z-score [13] | z-score [14] | z-score [15] |
| --- | --- | --- | --- | --- | --- | --- | --- | --- | --- | --- | --- | --- | --- | --- | --- | --- |
| O=C1NC(=O)C2C1C=CC(C(O)C1CC=CCC1)N2Nc1ccccn1 (stereo unspecified) | -1.16 | 1.05 (inactive) | -1.35 (inactive) | 1.07 (inactive) | 0.916 (inactive) | 0.636 (inactive) | -0.857 (inactive) | -0.0662 (inactive) | -1.57 | 0.0512 | 0.467 (inactive) | 0.362 | 0.45 | -0.315 (inactive) | 0.113 (inactive) | -0.22 (inactive) |
| CC(C)OC(=O)C=C1C[C@@H](c2cccc(Cl)c2)O[C@@H](c2cccc(Cl)c2)O1 | -0.307 | -2.84 (inactive) | 0.147 (inactive) | -0.516 (inactive) | 0.959 (inactive) | -0.587 (inactive) | -0.581 (inactive) | 0.323 (inactive) | -1.03 | 0.0307 | 0.262 (inactive) | -0.226 | -0.642 | -2.09 (inactive) | 0.193 (inactive) | -0.0046 (inactive) |
| [N-]=[N+]=Nc1ccccc1C[C@]1(C(=O)N2CCCCC2)COC(c2ccc(OCCCO)cc2)=N1 | 0.508 | -1.44 (inactive) | -0.823 (inactive) | 1.78 (inactive) | -0.248 (inactive) | 0.266 (inactive) | 1.18 (inactive) | 0.344 (inactive) | 0.552 | 0.054 | 1.98 (inactive) | 0.204 | -2.29 | -6.17 (inactive) | 0.118 (inactive) | -0.232 (inactive) |
| C=C(/C(=C/C[C@H](OC(=O)c1ccncc1)c1ccc(OCCO)cc1)c1cc(C(=O)OC)ccc1OC)C(C)C | 0.438 | -1.44 (inactive) | -0.0968 (inactive) | -1.88 (inactive) | -0.681 (inactive) | -0.517 (inactive) | -0.427 (inactive) | -0.579 (inactive) | -0.0979 | -0.0095 | 0.249 (inactive) | 0.505 | -2.87 | -3.23 (inactive) | -0.962 (inactive) | -0.621 (inactive) |
| C=CCNC(=O)[C@@H]1[C@H]2C(=O)O[C@H](c3ccccc3)[C@H](c3ccccc3)N2[C@H](c2ccc(OCCO)cc2)[C@@]12C(=O)N(C(=O)OCCOC)c1ccc(C#CCC(C(=O)OC)C(=O)OC)cc12 | -0.185 | 1.01 (inactive) | 0.351 (inactive) | -1.27 (inactive) | 2.85 (inactive) | 1.61 (inactive) | 0.854 (inactive) | -0.033 (inactive) | -1.24 | 0.284 | 1.33 (inactive) | 0.743 | -2.11 | -1.17 (inactive) | 0.053 (inactive) | 0.0115 (inactive) |
| CC(C)NC(=O)[C@@]1(Cc2ccccc2I)c2ccccc2C(=O)N(Cc2ccccc2Cl)[C@H]1c1ccc(CO)cc1 | -0.344 | -0.673 (inactive) | 0.179 (inactive) | 0.0754 (inactive) | -0.103 (inactive) | 0.818 (inactive) | 0.107 (inactive) | -0.706 (inactive) | -0.0558 | 0.0049 | 0.705 (inactive) | 0.615 | 0.0173 | -3.93 (inactive) | -0.0537 (inactive) | 0.1 (inactive) |
